Broadly, the inhibition is the percentage by which the read-out fell short of the control.

Here are results for 54 compounds from PubChem BioAssay AID372 (MTDP, 2006).

The structures appear in SMILES notation. Screen size: about 100,000 compounds; about 770 (0.77%) were called active. The entries come from a sample that favours actives as a whole. Unmarked numbers belong to inactive results. Cut-off read from the data, not from the text of the source: active = inhibition above about 50%; inactive = the rest.

The target of this assay is Gag-Pol polyprotein (Human immunodeficiency virus type 1 group M subtype B (isolate HXB2)) (UniProt P04585). Briefly: RNase H inhibition, HIV 1 Gag Pol polyprotein, FRET biochemical assay, screening (AID 372). The following applies: HIV-1 RT RNase H, FRET RNA/DNA substrate fluorescence; at 10 µM; stronger effect = higher value.
`CCOc1ccc(C(=O)NCc2ccco2)cc1Cl`: the inhibition is 6%.
The value for `Cc1ccc(/C=C2\C(=O)NC(=S)N(c3ccc(Cl)c(Cl)c3)C2=O)o1` was 11%.
The value for `O=C(N/N=C/c1ccc(O)c(O)c1)c1ccc([N+](=O)[O-])cc1` was 51% (active).
The value for `COc1ccccc1N1CCN(C(=O)Cc2ccc(Cl)cc2)CC1` was 5%; that for `C=CCOc1ccc(C=O)cc1I` was 25%.
On to `O=C(Nc1cccc(O)c1)c1cc2nc(-c3ccc(Cl)cc3)cc(C(F)(F)F)n2n1`, for which the inhibition was 11%.
For `Cc1ccc2oc(-c3cccc(NC(=O)Cc4ccc(Cl)cc4)c3)nc2c1`, the inhibition was 42%.
The value for `Cc1cc2nn(-c3ccccc3)nc2cc1N` was 50% (active); that for `Cc1cccc(C(=O)NCC(O)c2ccccc2)c1` (centres undefined) was 11%.
In the case of `CC(C)COc1ccc(/C=C2\SC(=S)NC2=O)c2ccccc12`, the inhibition is 51% (active).
Under `CC1=NN(c2ccccc2)C(=O)C1C(c1cccc([N+](=O)[O-])c1)C1C(=O)N(c2ccccc2)N=C1C` (centres undefined) stands 12%.
Under `Cc1cc(OCC(=O)Nc2ccccn2)cc(C)c1Cl` stands 2%; under `COc1ccc(/C=C/C(=O)c2ccc(I)cc2)cc1`, 8%.
The value for `COC(=O)C1=C(C)N(c2ccccc2)C(=O)/C1=C\c1ccc(C(=O)OC)cc1` was 15%; that for `O=C1c2cccc3ccc(Cl)c(c23)C(=O)N1O` was 90% (active).
On to `Oc1ccc(C=Nc2ccc(Cl)c(Cl)c2)cc1O`, for which the inhibition was 17%.
For the compound `CC(=O)Nc1ccc2c(c1)C(=O)OC2(c1ccc(N(C)C)cc1)c1ccc(N(C)C)cc1`, the inhibition is 17%.
Under `O=Cc1cc(Cl)c(OCc2ccc([N+](=O)[O-])cc2)c(Cl)c1` stands 25%; under `COc1ccc2c(c1)-c1c(ssc1=S)C(C)(C)N2C(=O)c1ccccc1OC`, 60% (active); under `O=C1NC(=O)N(Cc2ccco2)C(=O)/C1=C\c1ccc(-c2ccc(Cl)c(Cl)c2)o1`, 41%.
Turning to `O=[N+]([O-])c1ccccc1S(=O)(=O)Nc1ccc(S(=O)(=O)N2CCOCC2)cc1`, the inhibition is 51% (active).
Under `Cc1cc(C)nc(SCC(=O)c2ccc(F)cc2)n1` stands 13%; under `Cc1cccc(CSCc2nnc(NC(=O)Nc3ccc(Cl)cc3Cl)s2)c1`, 53% (active); under `N#C/C(=C/Nc1ccccc1F)c1nc(-c2ccc3c(c2)OCO3)cs1`, 12%.
Under `Fc1cccc(-c2n[nH]c(=S)n2-c2ccccc2)c1` stands 5%; under `COC(=O)C1=C(C)N(Cc2ccccc2)C(=O)/C1=C\c1ccccc1Cl`, 51% (active).
`COc1ccc(N2C(=O)/C(=C\c3cc(OC)ccc3O)SC2=S)cc1`: the inhibition was 22%.
The value for `O=C1S/C(=C/c2ccc(F)cc2)C(=O)N1CNc1ccc(I)cc1` was 4%; that for `O=C(NNC(=O)c1sc2cc(F)ccc2c1Cl)Nc1ccc(Cl)cc1` was 57% (active); that for `Cc1cccc(C)c1OCCOc1ccc(C=C2C(=O)NC(=S)NC2=O)cc1` was 36%.
Turning to `CC(c1ccccc1)c1nnc(NC(=O)Nc2ccc(Cl)cc2Cl)s1` (centres undefined), the inhibition is 36%.
For `CC1=C(C(=O)OCC2CCCO2)C(c2cc3c(cc2[N+](=O)[O-])OCO3)C2=C(CCCC2=O)N1` (centres undefined), the inhibition was 6%.
Under `Cc1cc2nn(-c3ccc(Cl)cc3)nc2cc1NC(=O)c1ccccc1C` stands 36%; under `Cc1ccc(/C=C2/SC(=O)N(CO)C2=O)cc1`, 0%; under `OCc1ccc(-c2cccc(Cl)c2)o1`, 28%.
The value for `CCC(C)OC(=O)C1=C(C)NC2=C(C(=O)CC(c3ccc(Cl)cc3)C2)C1c1ccc(OC(C)=O)cc1` (centres undefined) was 11%.
Turning to `Cc1ncc(CO)c(/C=N/Nc2ccccc2)c1O`, the inhibition was 13%.
Under `O=C(Nc1ccccc1-c1nc2ccccc2[nH]1)c1ccc([N+](=O)[O-])cc1` stands 44%; under `O=C(N/N=C/c1ccc(Cl)cc1Cl)c1cc(Br)ccc1O`, 0%; under `COc1ccc(C2(CNS(=O)(=O)c3ccccc3)CCCC2)cc1OC`, 0%.
As for `Cc1oc2ccc(OCc3ccc([N+](=O)[O-])cc3)cc2c1C(=O)OC(C)C`, the inhibition was 13%.
For `O=C1N=c2ccc(Br)cc2=C1c1sc(=O)n(-c2ccc(O)cc2)c1O`, the inhibition is 41%.
The value for `C=CCN(c1ccccc1C(=O)O)S(=O)(=O)/C=C/c1ccccc1` was 6%; that for `CCOC(=O)C1=C(C)N=c2s/c(=C\c3ccc(-c4ccc(Br)cc4[N+](=O)[O-])o3)c(=O)n2C1c1ccccc1` (centres undefined) was 48%; that for `Cc1ccc2nc(-c3ccc(NC(=O)CCc4ccccc4)cc3)sc2c1` was 5%.
Under `Cc1ccc(NC(=O)c2c(NC(=O)C(F)(F)F)sc3c2CCC3)c(C)c1` stands 13%.
The value for `CCOC(=O)c1sc(NC(=O)/C=C/c2cccc([N+](=O)[O-])c2)nc1C` was 6%; that for `COc1ccc(S(=O)(=O)n2nnc3ccccc32)c2ccccc12` was 55% (active); that for `O=C(/C=C/c1cccs1)c1ccc(C(=O)/C=C/c2cccs2)cc1` was 13%.
As to `O=C(O)CC(C(=O)O)N1C(=O)/C(=C\C(Cl)=C/c2ccc([N+](=O)[O-])cc2)SC1=S` (centres undefined), the inhibition is 14%.
Take `Cn1c(=O)c(Sc2ccccc2)c(Sc2ccccc2)c2ccccc21`: the inhibition was 43%.
Under `CCOC(=O)C1=C(C)N=c2s/c(=C\c3ccc(Br)cc3)c(=O)n2C1c1ccc(OC)c(OC)c1` (centres undefined) stands 0%.
The value for `CCCOc1ccccc1/C=N/NC(N)=O` was 0%; that for `CCN(CC)CCOc1c(C)cc(Cl)cc1Cl` was 0%.
